HCMV inh – human cytomegalovirus inhibition; HFF cells, HCMV-luciferase reporter, 72 h; stronger effect = lower value; activity change, negative = inhibition, % at 57.5 µM; 410,000 tested, 4.5% active; in the data active = activity change below about -60%; inconclusive = no clear call, values can overlap the other calls; inactive = above about -39%
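Inhibition of viral replication was scored as loss of reporter luminescence in HFFs infected with HCMV-luciferase (MOI 1 PFU/cell) for 72 h; compounds tested at 2 doses, normalized to buffer and Salinomycin controls.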
Pf growth 96h – P. falciparum growth inhibition at 96 hours; 320,000 tested, 6.9% active; AID 504834; P. falciparum luciferase reporter growth, 96 h; Potency, µM (titrated, usually from 28.7 µM), most hits filed as inhibitors
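Two-generation exposure (96 h) targets delayed-death phenotype. Reporter parasites carrying integrated firefly luciferase, in red cells at 2% hematocrit and 0.05% parasitemia final, kept at 37 C, 5% CO2; luminescence loss indicates inhibition.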
Pf growth 48h – P. falciparum growth inhibition at 48 hours (one generation); P. falciparum luciferase growth in erythrocytes, 48 h; Potency, µM (series often up to 28.7 µM), usual class: inhibitors; 310,000 tested, 5.9% active; AID 504832
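Read-out is firefly luciferase luminescence from an integrated reporter in P. falciparum, so falling signal marks reduced parasite growth. Infected erythrocytes were at 2% hematocrit and 0.1% parasitemia (final) in Albumax-supplemented RPMI 1640.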
HCV inhibitor – HCV inhibition; AID 651820; 340,000 tested, 3.4% active; Huh7.5.1 HCVcc-Cre infection, luciferase reporter, 44 h; Potency, µM (top dose mostly 41.8 µM), usual class: inhibitors
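Cells seeded at 1,000/well and cultured 4 h, then compounds added followed by HCVcc-Cre virus (~0.5 moi). After 44 h further culture, luciferase substrate was added, plates held 15 min at room temperature, and luminescence read for 15 sec.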
Each line names hits and unclear results; the compound was inactive in the other large screens; ! = not confirmed by another sample. An excerpt weighted towards active compounds, which were near 13% of everything screened. Unless noted, calls follow the shape of the dose curve; as a rule, active = well fitted inhibition curve with a large enough effect; inconclusive = small, poorly fitted or top-dose-only effect, or another doubt; inactive = no such curve, though single readings can be large or run the other way.

CCCN(CCC)C(=O)CC(c1ccccc1)c1ccc(C)cc1O (configuration not stated)	HCMV inh -70, Pf growth 96h inconclusive (no result: Pf growth 48h, HCV inhibitor)
Cc1cccc(N(CC(=O)NCc2ccccc2)S(C)(=O)=O)c1C	none (no result: Pf growth 96h, Pf growth 48h, HCV inhibitor)
CCOC(=O)C1(CCOc2ccccc2)CCN(Cc2ccc(C(=O)OC)cc2)CC1	Pf growth 96h inconclusive, Pf growth 48h inconclusive, HCV inhibitor inconclusive
CCOc1ccc(/C=N/NC(=O)Cc2ccccc2)cc1CN1CC2CC(C1)c1cccc(=O)n1C2 (configuration not stated)	Pf growth 48h 6.6µM, HCV inhibitor 7.9µM
CCCCSc1nc(C)cc(C)c1S(=O)(=O)c1ccccc1C	Pf growth 96h 10µM, Pf growth 48h inconclusive
COc1ccc(C(c2nnnn2C2CCCCC2)N2CCN(c3ccccc3)CC2)cc1 (configuration not stated)	Pf growth 48h 10µM (no result: HCMV inh)
CCOc1cc(C2C(C#N)=C(N)Oc3n[nH]c(CC)c32)ccc1OCCN1CCOCC1 (configuration not stated)	Pf growth 96h 9.3µM, Pf growth 48h inconclusive
O=c1cc(O)c(-c2ccc(Cl)cc2)c(Cl)[nH]1	Pf growth 48h 13µM
CC(C)OCCCNC(=O)C(=O)Nc1ccc2nc3n(c(=O)c2c1)CCCCC3	none (no result: Pf growth 96h, Pf growth 48h, HCV inhibitor)
CCOC(=O)C1(CCOC)CCN(C/C=C/c2ccccc2OC)CC1	HCV inhibitor 11µM (no result: Pf growth 96h, Pf growth 48h)
Cc1noc(/C=C/c2ccccc2F)c1S(=O)(=O)N1CCC(C(=O)N(C)Cc2ccco2)CC1	none (no result: Pf growth 96h, Pf growth 48h, HCV inhibitor)
COc1ccc(C2(CNC(=O)C(=O)Nc3ccccc3C)CCCC2)cc1OC	none (no result: Pf growth 96h, Pf growth 48h, HCV inhibitor)
O=C(CSc1nnc(-c2ccccc2)n1Cc1ccccc1)N1CCOCC1	none
CC1(C)N=C(N)N=C(N)N1c1ccc(Oc2ccc(Cl)cc2)c(Cl)c1	HCMV inh -100, Pf growth 48h 0.21µM, HCV inhibitor inconclusive
N#Cc1ccc(-c2csc(NNC(=O)c3ccccc3)n2)cc1	Pf growth 96h 3.7µM, Pf growth 48h 12µM
COc1ccc(N2CCN(S(=O)(=O)c3ccc4c(c3)CCCN4C(C)=O)CC2)cc1	none (no result: Pf growth 96h, Pf growth 48h, HCV inhibitor)
CCc1nnc(SCc2nc(-c3ccc(OC)c(OC)c3)oc2C)c2cc3sc(C)cc3n12	none (no result: Pf growth 96h, Pf growth 48h, HCV inhibitor)
CCOC(=O)c1cn(-c2ccccc2)nc1-c1ccncc1	Pf growth 48h inconclusive, HCV inhibitor 10µM
C/C(=N\NC(=O)c1ccc(Cn2cc(Br)cn2)o1)c1cccc(NC(=O)C(C)(C)C)c1	HCMV inh inconclusive, Pf growth 96h inconclusive
CCCCn1c(O)c(N=NC(=O)c2ccccc2NS(=O)(=O)c2cccs2)c2ccccc21	Pf growth 96h inconclusive
CCOC(=O)C1=C(C)NC(=O)NC1c1cn(-c2ccccc2)nc1-c1cccs1 (configuration not stated)	Pf growth 96h inconclusive, Pf growth 48h inconclusive
Cc1ccc(C(=O)N2CCCCC2CCN2CCCCC2)cc1 (configuration not stated)	none (no result: Pf growth 96h, Pf growth 48h, HCV inhibitor)
Oc1ccccc1-c1nc(NCCN2CCOCC2)c2ccccc2n1	Pf growth 96h inconclusive, Pf growth 48h inconclusive, HCV inhibitor 7.1µM
CC(C)NC(=O)CSc1nc2ccccc2c(=O)n1Cc1ccc(C(=O)NC(C)C)cc1	none (no result: Pf growth 96h, Pf growth 48h, HCV inhibitor)
Cc1oc(-c2cccc(Br)c2)nc1Cn1c(SCc2cccc(F)c2)nc2cccnc21	none (no result: Pf growth 96h, Pf growth 48h, HCV inhibitor)
CC1(C)N=C(N)N=C(N)N1c1ccc(CCCCc2ccccc2)cc1	HCMV inh -101 (no result: Pf growth 96h, Pf growth 48h, HCV inhibitor)
CCOc1cc(C(=S)N2CCOCC2)ccc1OC(=O)c1cccc(C)c1	HCV inhibitor 11µM
COc1cccc(NC(=O)CSc2nc(=O)[nH]c3c2CCCC3)c1	none (no result: Pf growth 96h, Pf growth 48h, HCV inhibitor)
O=C(Nc1ccc(Cl)c([N+](=O)[O-])c1)Nc1nc2ccccc2s1	Pf growth 96h 10µM, Pf growth 48h inconclusive (no result: HCMV inh, HCV inhibitor)
Cc1ccc(C(=O)Nc2ccccc2-c2ccccc2)cc1[N+](=O)[O-]	HCV inhibitor inconclusive
Cc1ccc(CSc2ccc3nnc(-c4ccccn4)n3n2)cc1	Pf growth 96h 10µM, Pf growth 48h 2.9µM
Cc1ccc(C(=O)N/N=C\c2ccc([N+](=O)[O-])s2)cn1	HCMV inh inconclusive, Pf growth 96h 0.33µM, Pf growth 48h 4.1µM
CCN(CC)CCNC(=O)C1CCN(C(=O)c2cnn(-c3ccccc3)c2-n2cccc2)CC1	none (no result: Pf growth 96h, Pf growth 48h, HCV inhibitor)
CC(C)OC(=O)c1c(-c2ccc(C(C)C)cc2)csc1NC(=O)C1CCCO1 (configuration not stated)	Pf growth 96h inconclusive, Pf growth 48h inconclusive

Source: PubChem (National Center for Advancing Translational Sciences (NCATS))
